Coupling enz: qHTS Assay for Inhibitors of Fructose-1,6-bisphosphate Aldolase from Giardia Lamblia: Coupling assay counterscreen | coupling enzyme system counterscreen, AmpLite Red fluorescence | activity change, negative = inhibition, % at 58.2 µM, hits read low | 0.67% of 290,000 active; in the data active means activity change below about -30%
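Final compound at 57.5 uM, incubated 10 min at RT with coupling enzyme reagent (glyceraldehyde-3-phosphate), then 20 min with substrate and AmpLite Red detection. Fluorescence read at 525/598 nm; tests interference with the coupling assay, not aldolase inhibition.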
TSHR antagonist: Antagonists of the Thyroid Stimulating Hormone Receptor: HTS campaign; TSHR-expressing cells, TSH-stimulated cAMP HTRF, 2 h; stronger effect = lower value; 0.2% of 330,000 active; Thyrotropin receptor (Homo sapiens), P16473; AID 504810, 2011; activity change, negative = inhibition, % at 11.5 µM;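 active means activity change below a set negative limit, meaning inhibition stronger than a set level, cut at about -70% in these data; inconclusive means activity change between two set negative limits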
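Competitive HTRF cAMP read-out (cryptate anti-cAMP antibody, cAMP-d2; 30 min, room temperature) in freshly harvested TSHR cells. Compounds added before TSH at EC80 (4nM final), followed by 2 hours' incubation at 37 deg C.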
ELG1 repair inh: qHTS screen for small molecules that inhibit ELG1-dependent DNA repair in human embryonic kidney (HEK293T) cells expressing luciferase-tagged ELG1 | Potency, µM (highest dose often 46.1 µM), inactives show top-dose activity change, negative = inhibition, most hits filed as inhibitors | 2.3% of 330,000 active | AID 504467, 2011 | HEK293T ELG1-luciferase reporter, luminescence, 16 h; DNA damage induced by 5-fluorouridine; further: potency means the concentration at half of the fitted maximal effect; nearly all actives have a fitted effect of over 55% in size
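Reporter activity after DNA damage by 5-fluorouridine is monitored. Compound-treated cells incubate 16 hr at 37 °C, then ONE-Glo is added for 30 min before luminescence reading.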
RORgamma inh: qHTS for inhibitors of ROR gamma transcriptional activity. Nuclear receptor ROR-gamma (Mus musculus), P51450. Drosophila S2 Gal4-RORgamma UAS-luciferase reporter, 20 h. Potency, µM (doses to about 53.6 µM), without a hit: at the highest dose activity change, negative = inhibition, actives largely listed as inhibitors. 5.4% of 310,000 active. AID 2551, 2010; further: potency means the concentration at half of the fitted maximal effect; nearly all actives have a fitted effect of over 60% in size
Target sequence (P51450 whole entry, looked up, the tested form may be a part): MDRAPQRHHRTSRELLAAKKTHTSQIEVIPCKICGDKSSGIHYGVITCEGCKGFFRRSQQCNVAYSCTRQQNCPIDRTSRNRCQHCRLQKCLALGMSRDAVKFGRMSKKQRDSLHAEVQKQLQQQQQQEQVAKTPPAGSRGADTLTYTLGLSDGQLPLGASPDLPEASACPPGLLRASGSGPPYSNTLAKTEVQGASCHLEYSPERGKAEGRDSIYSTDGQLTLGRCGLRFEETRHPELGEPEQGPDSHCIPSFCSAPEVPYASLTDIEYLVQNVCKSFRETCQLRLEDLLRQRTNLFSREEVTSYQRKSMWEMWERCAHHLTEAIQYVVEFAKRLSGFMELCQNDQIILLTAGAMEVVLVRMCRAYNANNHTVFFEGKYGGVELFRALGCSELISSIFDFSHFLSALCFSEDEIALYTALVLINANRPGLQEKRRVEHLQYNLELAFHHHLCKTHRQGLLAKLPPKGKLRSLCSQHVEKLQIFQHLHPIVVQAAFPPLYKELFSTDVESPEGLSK
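Using a luciferase readout, inhibitors were identified by reduced reporter activity in Drosophila cells coexpressing a copper-inducible Gal4–ROR gamma fusion and UAS-driven Photinus luciferase, incubated 20 hr after 700 uM copper sulfate.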
Gal4-VP16 FLuc: VP16 counterscreen qHTS for inhibitors of ROR gamma transcriptional activity; Drosophila S2 Gal4-VP16 UAS-luciferase, luminescence, 20 h; Potency, µM (top dose mostly 53.6 µM), without a hit: at the highest dose activity, negative = inhibition, hits mostly inhibitors; 3.5% of 310,000 active; AID 2546, 2010;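 further: Gal4-VP16 expression switched on by copper sulfate through the metallothionein promoter; potency means the concentration at half of the fitted maximal effect; nearly all actives have a fitted effect of over 50% in size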
* = called active by the depositor; ? = inconclusive; . = no result shown; [ ] = dose if it differs, or a comment. Hits are enriched below; roughly 8% of the tested compounds scored in any of these assays. Unless noted, the call rests on the fitted dose curve; in most records, active means well fitted curve in the direction sought with a large enough effect; inconclusive means small, poorly fitted or top-dose-only effect, or another doubt; inactive means no such curve, though single readings can be large; an effect the other way counts as inactive or inconclusive. On the % scale 0 is the no-effect control and ±100 the full control effect.

SMILES	Coupling enz	TSHR antagonist	ELG1 repair inh	RORgamma inh	Gal4-VP16 FLuc
COc1ccc(C(=O)CCC(=O)N2CCN(c3ccc([N+](=O)[O-])cc3)CC2)cc1	-4	10	-3%	15%	1%
CN(C)Cc1nc2c(c(=O)[nH]1)C(C)(C)Cc1ccccc1-2	3	8	-1%	?	?
CC(C)(C)c1cc(CCC(=O)NNC(=S)NC(=O)c2ccccc2)cc(C(C)(C)C)c1O	0	-11	17%	11µM*	13µM*
CCOc1cc(NC(=S)NCCOC)c(OCC)cc1NC(=O)c1cccs1	-5	12	-8%	14µM*	?
N#C[C@@H]1[C@@H]2C(=O)N(c3ccc4c(c3)OCCO4)C(=O)[C@@H]2C2c3ccccc3C=CN21 (stereo partly specified)	-34*	-10	20%	1%	-4%
Cc1cc(C)c2[nH]c(=O)c(CN(CC3CCCO3)C(=S)Nc3ccccc3)cc2c1 (stereo unspecified)	-1	2	-16%	7%	-12%
O=C(NCCCN1CCCC(O)C1)c1cc(COc2ccc(F)cc2F)on1 (stereo unspecified)	0	-10	5%	-16%	4%
O=c1c(O)c(-c2ccc(O)cc2)oc2ccc(O)cc12	1	.	.	?	-3%
CC(Cc1cccs1)NC(=O)CCCn1nnnc1CN1CCOCC1 (stereo unspecified)	.	9	-13%	1%	4%
Cc1ccccc1OCc1n[nH]c(=S)n1-c1ccccc1	2	-4	-29%	2.5µM*	8.9µM*
Cc1cccc(Cc2cnc(N3C(=N)SC(C)C3=O)s2)c1 (stereo unspecified)	0	-9	?	0.35µM*	1.1µM*
O=C(COC(=O)Cn1[nH]c(=O)c2ccccc2c1=O)NNC(=O)c1ccc(Br)cc1	.	-23	22%	.	.
COc1c(C)cccc1C(=O)NC(=S)Nc1ccccc1N1CCCC1	.	14	23%	10µM*	20µM*
Cc1cc(-c2ccccc2)n(-c2ccc(C(=O)N3CCN(c4ncccn4)CC3)cc2)n1	1	-4	6.5µM*	?	.
C=CCn1c(-c2ccc(Cl)cc2)cnc1SC(C)C(=O)NC(N)=O (stereo unspecified)	0	-22	-20%	?	-4%[10 µM]
CCOc1ccc(Nc2nc(N)c3ccccc3n2)cc1	-3	11	?	7.1µM*	?
CC12C=CC(=O)C=C1CCC1C2=CCC2(C)C1CC[C@@H]2C(=O)CN1CCN(c2cc(N3CCCC3)nc(N3CCCC3)n2)CC1 (stereo partly specified)	-38*	.	.	7%	2%
COc1ccc(-n2c(=O)cnc3cnc(OC)nc32)cc1	3	.	.	6%	5%
CCCCC(=O)N(Cc1ccc(-c2ccccc2-c2nn[nH]n2)cc1)C(C(=O)O)C(C)C (stereo unspecified)	0	.	.	22%	-2%
Cc1noc(C)c1-c1ccc2ncnc(Nc3ccccc3)c2c1	-1	.	.	?	14%
COc1ccc(/C(O)=C(\C#N)c2nc3ccccc3n2C)cc1OC	0	-2	3%	7.1µM*	18µM*
O=C(NCCNC[C@@H](O)COc1ccc(O)cc1)N1CCOCC1	8	.	.	-2%	1%
COC(=O)c1ccc2c(=O)[nH]c(COC(=O)c3[nH]c(C)c(C(C)=O)c3C)nc2c1	.	-8	5.8µM*	.	.
O=c1cc(-c2ccccc2)oc2cc(O)c(O)cc12	1	.	.	-14%	-7%
O=S1(=O)CC/C(=N\O)c2ccccc21	-1	9	11%	?	-21%
Cc1cc(C(=O)COC(=O)c2ccccc2NCCO)c(C)n1CC1CCCO1 (stereo unspecified)	.	-3	?	0.79µM*	1.6µM*

Source: PubChem BioAssay
